{"source": "PubChem BioAssay (NCATS)", "note": "Inconclusive results are not listed. Unmarked numbers belong to inactive results. Calls of active or inactive are those of the source. The call rests on the fitted dose curve. Potency means the concentration at half of the fitted maximal effect."}
{"assay": "S16 Schwann cell PMP22 intronic element beta-lactamase assay (AID 624044); further: nearly all actives have a fitted effect of over 15% in size", "settings": "S16 rat Schwann cells, PMP22 element beta-lactamase FRET, 24 h; series mostly up to 38.3 µM; ratio activity, negative = inhibition: at the top concentration", "description": "Description: Charcot-Marie-Tooth-Association [CMTA] National Center for Advancing Translational Sciences [NCATS] Charcot-Marie-Tooth (CMT) disease was first characterized by Jean-Martin Charcot and Pierre Marie in France and, independently, by Howard Henry Tooth in England in 1886. CMT is one of the most common inherited neurological diseases, affecting approximately 1 in 2,500 Americans. […] The most prevalent type of CMT is known as CMT1A and caused by a duplication of the PMP22 gene which leads to over-expression of this protein. PMP22 is a glycosylated intrinsic membrane protein accounting for 2-5% of the myelin protein content, and its over-expression results in demyelination and subsequently axonal loss. A pair of cellular transcription-based assays was developed in the S16 rat Schwann cell lines (Hai, M., et al., 2002) stably transfected with orthogonal reporters - firefly luciferase (Fluc) and beta-lactamase (beta-Lac) - whose expression is driven by an intronic regulatory element of the PMP22 gene (Jones, E.A., et al., 2011) to recapitulate endogenous expression of PMP22. The current assay employs Blac as a reporter of PMP22 expression. A comprehensive library of approved drugs, the NCGC Pharmaceutical Collection (Huang, R., et al., 2011), was screened in the cross-validating platform of the orthogonal reporter assays to identify drug modulators inhibitory towards PMP22 expression. A set of counter-screens was devised to address non-specific activity of the library. An ATP-dependent CellTiter-Glo assay (developed by Promega Corp) was utilized to control cell viability. In addition, biochemical Fluc enzyme assay was performed to assess direct inhibition of the Fluc enzymatic activity. References Hai, M., Muja, N., DeVries, G.H., Quarles, R.H. and Patel, P.I. Comparative analysis of Schwann cell lines as model systems for myelin gene transcription studies. J Neurosci Res, 2002. 69(4): pp 497-508 Huang, R., Southall, N., Wang, Y., Yasgar A., Shinn P., Jadhav, A. , Nguyen, D.-T. and Austin, C.P., The NCGC pharmaceutical collection: a comprehensive resource of clinically approved drugs enabling repurposing and chemical genomics. Sci Transl Med, 2011. 3(80): p. 80ps16.\nS16 Schwann cell PMP22 intronic element beta-lactamase assay The beta-Lac-expressing S16 cells were seeded in black clear-bottom 1536 well plates at between 500-750 cells/6uL in DMEM medium containing 10% FBS, w/o phenol red. After overnight incubation at 37 degree Celsius/5% C02, 23 nL of compounds or DMSO were delivered to each well using a pin tool, followed by 24h-incubation at 37 degree Celsius/5% C02. Then one microl of LiveBLAzer FRET B/G detection mix (Invitrogen) was added to each well. An EnVision plate reader (PerkinElmer) was used to detect the dual beta-Lac output composed of fluorescence at 460nm for beta-Lac expression and FRET at 535nm for cell viability. The % signal at 535 nm was scaled to a full range of DMSO and zero and then normalized using the maximum response observed in the screen as 100% activity. The % signal at 460nm was normalized to the average readings of potassium clavulanate (a positive control) - treated cells relative to DMSO-treated cells (0% Activity). The concentration-effect curves were then classified based on curve quality (r2), response magnitude and degree of measured activity."}
{"smiles": "CCCN1CCC[C@H](c2cccc(O)c2)C1", "ratio activity, negative = inhibition": "-0.254%"}
{"smiles": "COC(C)(C)CCCC(C)C/C=C/C(C)=C/C(=O)OC(C)C", "note": "(configuration not stated)", "ratio activity, negative = inhibition": "-0.826%"}
{"smiles": "CCCCCCCCCC(CC)c1ccc(S(=O)(=O)O)cc1", "note": "(configuration not stated)", "ratio activity, negative = inhibition": "1.24%"}
{"smiles": "COC(=O)c1cncn1C(C)c1ccccc1", "note": "(configuration not stated)", "ratio activity, negative = inhibition": "-1.9%"}
{"smiles": "C#CC1(O)CCC2C3CCC4=CC(=O)CCC4(C)C3CCC21C", "note": "(configuration not stated)", "ratio activity, negative = inhibition": "-1.58%"}
{"smiles": "CC(C)NC(C)Cc1ccc(I)cc1", "note": "(configuration not stated)", "ratio activity, negative = inhibition": "-8.02%"}
{"smiles": "COC(=O)[C@@H](N)CCCN=C(N)N[N+](=O)[O-]", "ratio activity, negative = inhibition": "8.49%"}
{"smiles": "CN(C)[C@@H]1C(=O)C(C(N)=O)=C(O)[C@@]2(O)C(=O)C3=C(O)c4c(O)cccc4[C@@](C)(O)[C@H]3[C@H](O)[C@@H]12", "ratio activity, negative = inhibition": "-3.81%"}
{"smiles": "C=CCN1CC[C@]23CCCCC2[C@H]1Cc1ccc(O)cc13", "note": "(some centres not stated)", "ratio activity, negative = inhibition": "2.01%"}
{"smiles": "c1ccc(C2(c3ccccc3)CC2C2=NCCN2)cc1", "note": "(configuration not stated)", "ratio activity, negative = inhibition": "2.17%"}
{"smiles": "NC1=NC(=O)N2CC12", "note": "(configuration not stated)", "ratio activity, negative = inhibition": "7.03%"}
{"smiles": "CC[N+]1(CCOC(=O)C(O)(c2ccccc2)c2ccccc2)CCCCC1", "ratio activity, negative = inhibition": "-0.891%"}
{"smiles": "NC(=O)CN1CC(O)CC1=O", "note": "(configuration not stated)", "ratio activity, negative = inhibition": "0.0563%"}
{"smiles": "CN1C2CCC1CC(OC(=O)c1cc(Cl)cc(Cl)c1)C2", "note": "(configuration not stated)", "ratio activity, negative = inhibition": "1.39%"}
{"smiles": "C[C@]12CCC(=O)C(O)=C1CC[C@@H]1[C@H]3CCC(=O)[C@@]3(C)CC[C@@H]12", "ratio activity, negative = inhibition": "2.41%"}
{"smiles": "CC(=O)[O][Hg][c]1ccccc1", "Potency": "14.1 µM (active)"}
{"smiles": "CC(=O)OCC1=C(C(=O)O)N2C(=O)[C@@H](N)[C@@H]2SC1", "ratio activity, negative = inhibition": "-2.36% [at 17.1 µM]"}
